Measured values: PubChem BioAssay AID1159580 (chemical genetic matrix, 2015)
Where “and” joins values, the source holds several entries; their conditions need not be identical. Identical values can stand only once. The campaign covered roughly 5,500 compounds. About 2,000 (36%) were called active. Inconclusive results (about 18%) are left out. No stated cut-off is given here; in the data, active means normalized growth mostly below about 0.91 (no sharp cut-off); inconclusive means no clear call, values can overlap the other calls; inactive means mostly above about 0.92. This is one part of the list.

Test: chemical genetic growth profiling, strain panel (AID 1159580);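 further: tested at 20 µM; growth read once vehicle control cultures reached saturation at 30 °C; 1 = growth at the plate median or of vehicle wells; lower values mean less growth of the strain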
Conditions: S. cerevisiae deletion strains, growth OD

Measured: normalized growth

CCCCOc1ccc(CC(=O)NO)cc1
inactive: locus YAL021C, strain ccr4, active compounds read low 0.987 | locus YAL026C, strain drs2, active compounds read low 0.983 | locus YAL030W, strain snc1, active compounds read low 1 | locus YBL061C, strain skt5, active compounds read low 0.996 | locus YBR009C, strain hhf1, active compounds read low 0.953 | locus YBR021W, strain FUR4, active compounds read low 1.02 | locus YBR023C, strain chs3, active compounds read low 0.993 | locus YBR171W, strain sec66, active compounds read low 0.98 | locus YBR229C, strain ROT2, active compounds read low 1 | locus YBR231C, strain swc5, active compounds read low 0.988 | locus YBR279W, strain paf1, active compounds read low 1 | locus YCL011C, strain gbp2, active compounds read low 0.99 | locus YCL016C, strain dcc1, active compounds read low 0.967 | locus YCL029C, strain bik1, active compounds read low 1 | locus YCL061C, strain MRC1, active compounds read low 1.01 | locus YCL069W, strain vba3, active compounds read low 0.973 | locus YCR088W, strain abp1, active compounds read low 1 | locus YDL005C, strain med2, active compounds read low 0.994 | locus YDL035C, strain GPR1, active compounds read low 0.977 | locus YDL040C, strain nat1, active compounds read low 0.998 | locus YDL074C, strain BRE1, active compounds read low 0.964 | locus YDL101C, strain DUN1, active compounds read low 0.99 | locus YDL134C, strain PPH21, active compounds read low 0.965 | locus YDL185W, strain tfp1, active compounds read low 1 | locus YDL192W, strain arf1, active compounds read low 1.01 | locus YDR001C, strain nth1, active compounds read low 0.991 | locus YDR069C, strain doa4, active compounds read low 1 | locus YDR101C, strain arx1, active compounds read low 0.988 | locus YDR137W, strain rgp1, active compounds read low 0.857 | locus YDR150W, strain NUM1, active compounds read low 0.992 | locus YDR159W, strain sac3, active compounds read low 0.96 | locus YDR162C, strain NBP2, active compounds read low 0.99 | locus YDR195W, strain ref2 0.94 | locus YDR297W, strain sur2, active compounds read low 0.992 | locus YDR318W, strain mcm21, active compounds read low 1.01 | locus YDR334W, strain swr1, active compounds read low 1.02 | locus YDR335W, strain msn5, active compounds read low 1.01 | locus YDR388W, active compounds read low 1 | locus YDR392W, strain spt3, active compounds read low 0.935 | locus YDR502C, strain sam2, active compounds read low 0.997 | locus YEL003W, strain gim4, active compounds read low 0.97 | locus YEL037C, strain rad23, active compounds read low 0.993 | locus YEL061C, strain CIN8 (second series), active compounds read low 0.994 | locus YEL061C, strain CIN8, active compounds read low 0.996 | locus YER015W, strain faa2, active compounds read low 1 | locus YER016W, strain bim1, active compounds read low 0.997 | locus YER110C, active compounds read low 1.02 | locus YER111C, strain swi4, active compounds read low 0.996 | locus YER155C, strain BEM2 (second series), active compounds read low 0.939 | locus YER155C, strain BEM2, active compounds read low 0.994 | locus YER167W, strain BCK2, active compounds read low 0.989 | locus YFR010W, strain ubp6, active compounds read low 0.999 | locus YGL078C, strain dbp3, active compounds read low 1 | locus YGL086W, strain mad1, active compounds read low 1 | locus YGL167C, strain pmr1, active compounds read low 1.01 | locus YGL173C, strain kem1, active compounds read low 1.02 | locus YGL227W, strain vid30, active compounds read low 0.993 | locus YGL240W, strain doc1, active compounds read low 0.997 | locus YGL248W, strain PDE1, active compounds read low 0.965 | locus YGL253W, strain hxk2, active compounds read low 0.975 | locus YGR078C, strain PAC10, active compounds read low 0.957 | locus YGR135W, strain pre9, active compounds read low 1 | locus YGR229C, strain SMI1, active compounds read low 0.916 | locus YGR252W, strain gcn5, active compounds read low 0.878 | locus YHR013C, strain ard1, active compounds read low 0.978 | locus YHR027C, strain rpn1, active compounds read low 1.01 | locus YHR030C, strain SLT2, active compounds read low 0.994 and 1.05 | locus YHR079C, strain IRE1 (second series), active compounds read low 1.01 | locus YHR079C, strain IRE1, active compounds read low 1 | locus YHR094C, strain hxt1, active compounds read low 1 | locus YHR129C, strain ARP1, active compounds read low 0.994 | locus YHR142W, strain chs7, active compounds read low 0.961 | locus YHR200W, strain rpn10, active compounds read low 1.01 | locus YIL066C, strain RNR3, active compounds read low 0.915 | locus YIL073C, strain SPO22, active compounds read low 0.974 | locus YIL125W, strain kgd1, active compounds read low 0.997 | locus YIR030C, strain dcg1, active compounds read low 1 | locus YJL092W, strain hpr5, active compounds read low 0.997 | locus YJL095W, strain BCK1 (second series), active compounds read low 1 | locus YJL095W, strain BCK1, active compounds read low 0.959 and 1.01 | locus YJL115W, strain asf1, active compounds read low 1 | locus YJL129C, strain trk1, active compounds read low 0.966 | locus YJL134W, strain LCB3, active compounds read low 0.996 | locus YJL154C, strain vps35, active compounds read low 0.997 | locus YJL164C, strain tpk1, active compounds read low 0.985 | locus YJL166W, strain qcr8, active compounds read low 0.922 | locus YJL168C, strain set2, active compounds read low 1 | locus YJL187C, strain SWE1 (second series), active compounds read low 0.991
